Results: PubChem BioAssay (NCATS)
Records with an inconclusive call do not appear. A call without a number means that no potency is given here. Values without a mark were called inactive. Calls of active or inactive are those of the source. Calls come from the whole dose curve; as a rule, active = well fitted curve in the direction sought with a large enough effect; inconclusive = small, poorly fitted or top-dose-only effect, or another doubt; inactive = no such curve, though single readings can be large; an effect the other way counts as inactive or inconclusive.

Tests used:
[1] = system: Zika virus NS2B-NS3 protease; experiment: Primary screen GU AMC qHTS for Zika virus inhibitors (AID 1347154); note: nearly all actives have a fitted effect of over 70% in size
Outline: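 Unlinked Zika NS2B hydrophilic domain–NS3 protease complex at 25 nM in 10 mM Tris-HCl pH 8.0, 0.01% Tween 20, with an AMC peptide substrate. Fluorescence change (340/450 nm) over 15 min at room temperature, normalized to controls, fitted to 4-parameter Hill.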

[2] = Primary qHTS for small molecule stabilizers of the endoplasmic reticulum resident proteome: Secreted ER Calcium Modulated Protein (SERCaMP) assay (AID 1508630)
Outline: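 GLuc-SERCaMP-expressing SH-SY5Y cells, pretreated 16 h with compound, are challenged with thapsigargin to empty ER calcium stores; after 4 h, coelenterazine is added directly to the medium and luminescence is imaged.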

CCCCCCCCCCOCCC(=O)O
activity change, negative = inhibition [1]: 12.5% [at 6.83 µM]
activity change, negative = inhibition [2]: -6.7% [at 3.88 µM]

CC(N)CCCP(=O)(O)O (centres undefined)
Potency [1]: inactive
Potency [2]: inactive
